Screens as filed in PubChem BioAssay.
Sampled rows, rich in hits. Any-hit rate of the full collection: about 2.3%.
ADAM10 inh: inhibits human ADAM10; AID 720582; 370,000 tested, 0.62% active; recombinant ADAM10, EDANS/DABCYL FRET peptide cleavage, 3 h; O14672; inhibition, % at 7 µM;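 active = inhibition above a per-campaign cutoff equal to the mean of compounds falling between control-based bounds plus 3 SD, cut at about 20% in these data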
V-ATPase pHluor: alters yeast V-ATPase proton transport | response, % at 10 µM | S. cerevisiae, pHLuorin cytosolic pH fluorescence | 350,000 tested, 0.37% active; in the data active = response mostly above about 7.3%, no sharp cut-off; inactive = mostly below about 5.4%; also: actives read high
KLK7 zymogen act: proKLK7 (human) activation, primary screen | P49862 | purified proKLK7, EDANS-DABCYL substrate fluorescence; 100% is mature enzyme control, 0% vehicle | activation, % at 7 µM | 370,000 tested, 0.9% active;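 active = activation above the mean of all tested compounds plus 3 SD, computed per campaign excluding outliers beyond control limits, cut at about 13% in these data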
ADAM17 inh: inhibitors of human ADAM17; recombinant ADAM17, EDANS/DABCYL FRET peptide cleavage; inhibition, % at 6.95 µM; P78536; 370,000 tested, 0.83% active; AID 720648;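 active = inhibition above the mean of compounds lying between control limits plus 3 SD, set per campaign, cut at about 8.5% in these data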
Target sequence (P78536 215-824 limits assumed): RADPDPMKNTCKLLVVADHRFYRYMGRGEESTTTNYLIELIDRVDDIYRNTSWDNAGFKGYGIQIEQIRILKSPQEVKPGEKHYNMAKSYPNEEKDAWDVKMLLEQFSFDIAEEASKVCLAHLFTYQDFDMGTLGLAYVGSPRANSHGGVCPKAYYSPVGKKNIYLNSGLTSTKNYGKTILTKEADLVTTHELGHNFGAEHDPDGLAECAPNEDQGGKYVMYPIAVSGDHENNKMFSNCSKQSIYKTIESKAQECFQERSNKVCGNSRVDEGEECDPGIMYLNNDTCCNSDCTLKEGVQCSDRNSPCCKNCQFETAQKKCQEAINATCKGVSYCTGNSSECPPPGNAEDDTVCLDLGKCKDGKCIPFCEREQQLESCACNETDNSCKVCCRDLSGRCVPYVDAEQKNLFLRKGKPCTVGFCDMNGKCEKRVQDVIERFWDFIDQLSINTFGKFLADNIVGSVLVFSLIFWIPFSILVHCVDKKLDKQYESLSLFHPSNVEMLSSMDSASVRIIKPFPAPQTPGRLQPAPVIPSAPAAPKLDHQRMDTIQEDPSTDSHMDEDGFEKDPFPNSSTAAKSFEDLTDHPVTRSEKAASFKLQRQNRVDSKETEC
KLK7 act conf: proKLK7 activation, confirmation; shares compounds with KLK7 zymogen act; purified proKLK7, EDANS-DABCYL substrate fluorescence; scaled: vehicle 0, mature enzyme 100; activation, % at 7 µM; 3,200 tested, 68% active; AID 686949;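 active = activation, as change over the incubation, above the mean of all tested compounds plus 3 SD, cut at about 13% in these data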
EDANS interfere: fluorescence interference counter-screen for KLK7 activators; 3,200 tested, 80% active; EDANS-DABCYL substrate fluorescence interference, no enzyme, 4 h; solvent 0%, active enzyme control 100%; shares compounds with KLK7 zymogen act; AID 686952; activation, % at 7 µM;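 active = activation above the all-compound mean plus 3 SD, ignoring values outside control-based bounds, cut at about 4.8% in these data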;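 also: value is the 4 h activation minus the activation read at time zero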
EDANS interf: EDANS fluorescence interference in dose response, no enzyme. shares compounds with KLK7 zymogen act. EDANS-DABCYL peptide fluorescence interference. EC50, µM. 250 tested, 20% active. AID 720493;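 active = compounds that raise the fluorescence signal in this interference counterscreen, with EC50 at or below 10 µM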;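 also: intact quenched peptide substrate alone read at 355 nm excitation and 520 nm emission; signal is fluorescence gain from T0 to T4 after four hours at room temperature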
Numbers stand for hits; - = inactive; . = not tested or not shown; ! = not active in a repeat.

SMILES	ADAM10 inh	V-ATPase pHluor	KLK7 zymogen act	ADAM17 inh	KLK7 act conf	EDANS interfere	others
COc1ccc(C2Nc3ccccc3C(=O)N2Cc2ccco2)cc1CN1C(=O)c2ccccc2C1=O (stereo unspecified)	-	-	29.6!	-	-	5.8
Cc1oc2c(CN3CCOCC3)c(O)ccc2c(=O)c1-c1ccc(Cl)cc1	-	-	49	-	-	6.1
COCCCNC(=O)C1CCN(C(=O)c2oc3cc4sc(N(C)C)nc4cc3c2C)CC1	-	-	21.0	-	-	-
Cc1c(CCC(=O)NC2CC2)c(=O)oc2cc(O)ccc12	-	-	85.5	-	62.3	73.3
COC(=O)c1cc2c(c3c4ccccc4n(S(=O)(=O)c4ccc(C)cc4)c13)C(=O)N(CC(C)C)C2	-	.	-	-	.	.
CC(C)C[C@H](NC(=O)c1nc[nH]c1C(=O)NC(c1ccccc1)c1ccccc1)C(=O)OC(C)(C)C	-	-	-	-	.	.
OCc1ccccc1-c1cnc2cccnn12	-	.	82.0	-	66.5	78.6
CN1CCN(C(=O)c2cc3nc(-c4ccco4)cc(C(F)(F)F)n3n2)CC1	-	-	30.4	-	16.8	11.2	EDANS interf=-
CCOC(=O)c1sc(C)c2c1NC(c1ccc(N(C)C)cc1)NC2=O (stereo unspecified)	-	-	-	-	.	.
CS(=O)(=O)Nc1ccc(-c2cncc3nccn23)cc1	-	.	16	-	-	4.5
O=C(Oc1cc2oc(=O)c3c(c2cc1Cl)CCCC3)c1ccco1	-	-	55.1	-	396.9	406.3
CCCCNC(=O)C1CCCN1C(=O)Nc1cccc(C)c1 (stereo unspecified)	-	.	-	-	.	.
O=C(c1cc2c(=O)n3ccccc3nc2s1)N1CCN(Cc2ccccc2)CC1	-	-	25.1	-	-	-
COc1ccc2c(c1)c1ncn(CCN3CCNCC3)c(=O)c1n2C	-	-	25	-	18	17
CCN1/C(=C/C=C/c2sc3ccccc3[n+]2CC)Sc2ccccc21	.	-	.	.	.	.
O=S(=O)(N1CCCCC1)n1nnc2cc3ccccc3cc21	-	.	-	-	.	.
CNC(=S)NNC(=O)c1cccn(Cc2ccc(Cl)c(Cl)c2)c1=O	-	-	21	-	31	34
C=CCNC(=O)/C(C#N)=C/c1c(N2CCN(c3cccc(Cl)c3)CC2)nc2c(C)cccn2c1=O	-	-	13.5	-	-	32.9
CCOC(=O)[C@]12CCCCC/C=C\1N(CCc1ccc(Cl)cc1)C(=O)[C@H]2CC(=O)NCc1cccs1	-	.	-	-	.	.
O=C(O)/C=C/c1ccc([N+](=O)[O-])o1	-	-	-	-	.	.
CNC(=O)c1cc(Nc2nnc(-c3ccc(C)c(S(N)(=O)=O)c3)c3ccccc23)ccc1OC	-	-	212	-	223	136
CCOC(=O)COc1ccc2c(c1)C(=O)CC(C)(C)O2	-	-	18	-	67	67
Cc1ccc(O)c(NC(=O)CSc2ccc(Cl)cc2)c1	-	-	-	-	.	.
Cc1nn2c(c1-c1ccccc1)NC1=C(C(=O)CCC1)C2c1ccccc1 (stereo unspecified)	-	-	30	-	63	74
Nc1nc2ccc(Cl)cc2cc1C(=O)NC1CC1	-	.	16	-	-	8.8
SMILES	ADAM10 inh	V-ATPase pHluor	KLK7 zymogen act	ADAM17 inh	KLK7 act conf	EDANS interfere	others
CC(C)c1cc(NCC2CCCO2)n2c(nc3ccccc32)c1C#N (stereo unspecified)	-	-	21.1	-	-	-
Cc1nc(SCC(=O)CC(=O)OC(C)C)c(C#N)c(C)c1C	-	-	40	-	63	57
O=C(NCCO)c1ccc(-c2cnc3cccnn23)cc1	-	.	48.3	-	62.8	78.2
CN1OC[C@@H]2CN(C(=S)Nc3cc(C(F)(F)F)cc(C(F)(F)F)c3)[C@H](c3ccccc3Br)C[C@@H]21	-	.	-	-	.	.
CCOC(=O)C1CCN(C(=O)c2cc3c(=O)n4ccccc4nc3s2)CC1	-	-	42.0	-	68.4	70.8
CCC(C)N(C(=O)CSc1nnc(-c2cccnc2)n1C1CCCCC1)C(C)CC (stereo unspecified)	-	.	-	-	.	.
c1ccc(Nc2nc3ccccc3n3nnnc23)cc1	-	-	19.5	-	-	46.2
CCNC(=O)Nc1ccc2c(c1)C(=O)N(C)[C@H]1CC[C@@H](CC(=O)OC)O[C@H]1CO2	-	.	-	-	.	.
CCOC(=O)CSc1nc(N)c(C#N)c(-c2ccc(OCC)cc2)c1C#N	-	-	13	-	-	-
O=C(COC(=O)c1ccc(S(=O)(=O)N2CCCC2)cc1)Nc1ccccc1	-	-	-	-	.	.
CCOC(=O)N1CCC(NC(=O)c2ccc3c(c2)N(CC)CCS3)CC1	-	-	27	-	-	5.2
COC(=O)c1cc(-c2ccc(OC)cc2)nc2nc(SC)[nH]c(=O)c12	-	-	25	-	21	17	EDANS interf=-
CCOC(=O)C1=C(CSc2nc(C)cc(C)c2C#N)OC(N)=C(C#N)C1c1ccccc1 (stereo unspecified)	-	-	26	-	33	30
COc1ccc(CC(=O)Nc2ccc(-c3cn4ccccc4n3)cc2)cc1OC	-	-	33	-	-	-
Nc1nc2c(ncn2[C@@H]2O[C@H](C(=O)NCC3CCCCC3)[C@@H](O)[C@H]2O)c(=O)[nH]1	-	.	-	-	.	.
CCN(CC)C(=O)c1ncn2c1C(=O)NC[C@@H]2C	-	.	-	-	.	.
CCc1cc(=O)oc2c3c(cc(OCC(=O)NCc4ccncc4)c12)OC(C)(C)CC3	-	-	-	-	.	.
C=CCc1c(C)nc(-c2ccccc2)nc1N/N=C/c1ccccc1	-	-	13.8	-	-	-
Cc1cc(-c2nc3ccccc3o2)c2ccccc2n1	-	-	-	-	.	.
CNS(=O)(=O)c1cccc(C(=O)OCc2cc(=O)oc3c(C)c(O)ccc23)c1	-	-	265.3	-	602.7	606.9
O=[N+]([O-])c1ccc(C[n+]2cccc3ccccc32)cc1	-	-	-	-	.	.
CCOC(=O)c1cnc2c(ccc3ccccc32)c1NCCCN(C)C	-	-	-	-	.	.
O=C(NCCCN1CCOCC1)c1cc2nc(-c3ccco3)cc(C(F)(F)F)n2n1	-	-	14.7	-	14.4	11.4	EDANS interf=-
C=CCN1CC(COc2ccc(OC)cc2)OCCS1(=O)=O (stereo unspecified)	-	.	-	-	.	.
Cc1coc2c1c(C)cc1oc(=O)c(CC(=O)NCC(=O)O)c(C)c12	-	-	16	-	57	59
COCCNC(=O)/C(C#N)=C/c1c(N2CCN(c3ccc(OC)cc3)CC2)nc2c(C)cccn2c1=O	-	-	14.9	-	13.7	10.7	EDANS interf=-
Cc1cc(N2CCN(S(C)(=O)=O)C[C@@H]2C)ccc1N1CCN(Cc2ccccc2)[C@@H](C)C1	-	.	-	-	.	.
CCCCCCCCN1C(=O)[C@@H](CC(=O)NCC2CCCCC2)C[C@@]2(C(=O)OC)C1=C[C@H](C(C)(C)C)O[C@@H]2C	-	.	-	-	.	.
